# In ChEMBL document CHEMBL3988442, “University of Dundee, Small-Polar-MMV Screening Library” (2021):
# For some of these results: Entries with a potency or affinity are not part of this list.
# Assays:
# Set-up in all cases: scale not given: direction of the effect not stated beside the values
# [1] = molecular target: Protein translocase subunit SecA (Escherichia coli (strain K12)) (UniProt P10408); assay: Assay to Identify E. coli SecA ATPase Inhibitors; format: functional; details: 30 µM
# [2] = molecular target: T1, Ubiquitin-activating enzyme e1, putative (Leishmania donovani (strain BPK282A1)) (UniProt E9BSI1); assay: Leishmania donovani Ubiquitin Activating Enzyme (LdE1); format: functional; details: 30 µM
# T1 sequence (whole entry): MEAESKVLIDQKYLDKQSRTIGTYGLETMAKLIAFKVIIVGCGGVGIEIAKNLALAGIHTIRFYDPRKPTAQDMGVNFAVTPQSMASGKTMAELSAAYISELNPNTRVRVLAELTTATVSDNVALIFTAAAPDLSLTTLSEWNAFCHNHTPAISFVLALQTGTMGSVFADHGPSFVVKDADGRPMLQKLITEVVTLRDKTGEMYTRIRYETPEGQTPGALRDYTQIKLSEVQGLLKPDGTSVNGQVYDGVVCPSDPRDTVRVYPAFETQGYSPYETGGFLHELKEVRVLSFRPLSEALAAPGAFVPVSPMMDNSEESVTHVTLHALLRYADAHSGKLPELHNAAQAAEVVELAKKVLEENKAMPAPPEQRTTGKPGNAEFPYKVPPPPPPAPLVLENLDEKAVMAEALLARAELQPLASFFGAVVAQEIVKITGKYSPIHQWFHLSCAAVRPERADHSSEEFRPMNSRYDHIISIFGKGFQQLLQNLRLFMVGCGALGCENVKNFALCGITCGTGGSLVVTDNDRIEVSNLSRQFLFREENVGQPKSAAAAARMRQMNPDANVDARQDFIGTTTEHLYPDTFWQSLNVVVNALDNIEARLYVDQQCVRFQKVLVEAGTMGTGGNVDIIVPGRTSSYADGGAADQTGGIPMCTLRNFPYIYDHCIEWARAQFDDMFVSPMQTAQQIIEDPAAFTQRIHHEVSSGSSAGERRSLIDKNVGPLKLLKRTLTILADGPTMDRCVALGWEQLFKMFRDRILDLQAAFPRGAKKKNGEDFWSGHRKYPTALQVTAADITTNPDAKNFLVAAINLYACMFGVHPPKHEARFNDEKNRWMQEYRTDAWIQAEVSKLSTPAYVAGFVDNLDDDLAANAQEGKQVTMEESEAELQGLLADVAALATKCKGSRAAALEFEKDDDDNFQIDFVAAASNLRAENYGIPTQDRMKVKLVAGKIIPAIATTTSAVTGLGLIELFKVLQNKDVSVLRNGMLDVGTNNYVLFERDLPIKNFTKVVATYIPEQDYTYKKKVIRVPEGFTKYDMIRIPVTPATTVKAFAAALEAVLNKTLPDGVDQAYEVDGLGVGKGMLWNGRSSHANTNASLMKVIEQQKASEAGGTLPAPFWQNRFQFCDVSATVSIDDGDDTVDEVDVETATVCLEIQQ
# [3] = molecular target: AMP-activated protein kinase, AMPK (Homo sapiens) (UniProt P54646+O43741+P54619+Q9UGJ0+Q9Y478+Q13131+Q9UGI9); assay: AMP-dependent Kinase enzyme assay. An in vitro enzyme assay that detects ADP turnover that is directly proportional to AMPK activity. This uses naive AMPK that is activated during the assay with MK-8722; format: functional; details: 30 µM
# [4] = molecular target: Sialic acid-binding Ig-like lectin 9 (Homo sapiens) (UniProt Q9Y336); assay: Hs-Siglec9 ALPHAscreen SOP 20170721; details: 10 µM
# Sialic acid-binding Ig-like lectin 9 (Homo sapiens), sequence (Q9Y336 whole entry): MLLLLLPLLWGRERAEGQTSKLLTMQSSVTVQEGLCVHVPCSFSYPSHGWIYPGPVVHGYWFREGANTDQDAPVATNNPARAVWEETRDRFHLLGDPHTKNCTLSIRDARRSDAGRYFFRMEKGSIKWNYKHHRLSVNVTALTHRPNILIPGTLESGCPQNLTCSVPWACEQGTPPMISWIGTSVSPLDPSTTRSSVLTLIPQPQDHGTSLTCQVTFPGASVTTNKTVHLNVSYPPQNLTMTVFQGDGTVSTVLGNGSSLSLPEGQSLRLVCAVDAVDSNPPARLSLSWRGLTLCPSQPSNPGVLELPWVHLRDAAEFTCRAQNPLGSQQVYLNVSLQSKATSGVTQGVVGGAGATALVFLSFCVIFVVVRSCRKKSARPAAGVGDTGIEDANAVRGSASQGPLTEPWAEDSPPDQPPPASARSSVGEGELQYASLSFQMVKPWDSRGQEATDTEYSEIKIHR
# Trypanosoma cruzi = assay: Trypanosoma cruzi phosphomannomutase and mannose-1-phosphate guanylyltransferase assay; format: functional; details: 10 µM
# [5] = molecular target: T2, Arginase-2, mitochondrial (Homo sapiens) (UniProt P78540); assay: in vitro enzyme assay to detect the production of urea directly proportional to the activity of Arginase II; format: functional; details: 33.3 µM; also: in the data most compounds retested in dose-response had high values
# T2 sequence (whole entry): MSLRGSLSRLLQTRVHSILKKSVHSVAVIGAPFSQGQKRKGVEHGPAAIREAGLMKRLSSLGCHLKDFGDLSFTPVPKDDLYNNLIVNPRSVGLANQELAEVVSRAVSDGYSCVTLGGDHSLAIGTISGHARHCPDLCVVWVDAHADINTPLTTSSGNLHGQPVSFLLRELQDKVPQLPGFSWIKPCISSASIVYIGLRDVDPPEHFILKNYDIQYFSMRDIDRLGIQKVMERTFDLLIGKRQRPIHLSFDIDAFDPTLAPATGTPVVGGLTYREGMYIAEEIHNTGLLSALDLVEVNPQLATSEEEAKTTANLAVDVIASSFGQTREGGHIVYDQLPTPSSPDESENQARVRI
# [6] = molecular target: T3, Proteasome subunit beta (Trypanosoma cruzi) (UniProt O96673); assay: Trypanosoma cruzi proteasome chymotrypsin-like activity (TcProtChymo) assay.; also: in the data most compounds retested in dose-response had high values; format: functional; details: 9.37 µM
# T3 sequence (whole entry): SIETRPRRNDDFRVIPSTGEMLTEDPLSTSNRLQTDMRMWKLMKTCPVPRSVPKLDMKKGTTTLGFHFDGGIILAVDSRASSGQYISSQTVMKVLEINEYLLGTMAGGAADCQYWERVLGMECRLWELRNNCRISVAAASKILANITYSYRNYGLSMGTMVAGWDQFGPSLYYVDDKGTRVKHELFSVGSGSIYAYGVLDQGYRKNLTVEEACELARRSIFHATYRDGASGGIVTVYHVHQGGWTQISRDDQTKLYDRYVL
# Homo sapiens = species on record: Homo sapiens; assay: To identify inhibition of the IFN signalling (Jak-Stat) pathway via expression of an eGFP reporter gene under the control of an IFN-stimulated response element (ISRE) containing MxA promoter.; format: functional; details: 30 µM
# [7] = molecular target: T4, Tyrosyl-tRNA synthetase, putative (Trypanosoma cruzi (strain CL Brener)) (UniProt Q4DSP6); assay: Trypanosoma cruzi tyrosyl tRNA synthetase (TcYRS) _High Tyrosine SOP; format: functional; details: 30 µM; also: in the data most compounds retested in dose-response had high values
# T4 sequence (whole entry): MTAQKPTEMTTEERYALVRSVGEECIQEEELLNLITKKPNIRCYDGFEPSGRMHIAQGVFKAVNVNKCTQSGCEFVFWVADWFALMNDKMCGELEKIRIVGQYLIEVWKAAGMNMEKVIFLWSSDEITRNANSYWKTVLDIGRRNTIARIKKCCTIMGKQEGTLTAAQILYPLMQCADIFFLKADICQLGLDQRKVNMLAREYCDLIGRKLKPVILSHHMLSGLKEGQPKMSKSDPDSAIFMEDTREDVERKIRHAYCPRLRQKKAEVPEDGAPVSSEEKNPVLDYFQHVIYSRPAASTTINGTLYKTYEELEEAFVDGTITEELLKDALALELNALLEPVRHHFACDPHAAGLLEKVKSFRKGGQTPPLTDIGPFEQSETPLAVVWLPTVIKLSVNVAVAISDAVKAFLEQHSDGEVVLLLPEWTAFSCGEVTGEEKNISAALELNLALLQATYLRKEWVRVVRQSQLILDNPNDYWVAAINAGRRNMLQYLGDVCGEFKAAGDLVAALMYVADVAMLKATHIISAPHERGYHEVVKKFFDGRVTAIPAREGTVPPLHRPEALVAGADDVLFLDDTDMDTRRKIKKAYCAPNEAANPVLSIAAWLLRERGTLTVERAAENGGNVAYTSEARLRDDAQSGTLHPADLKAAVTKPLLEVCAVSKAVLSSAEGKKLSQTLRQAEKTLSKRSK
# [8] = molecular target: T4, Tyrosyl-tRNA synthetase, putative (Trypanosoma cruzi (strain CL Brener)); assay: Trypanosoma cruzi tyrosyl tRNA synthetase (TcYRS) SOP; format: functional; details: 30 µM
# [9] = molecular target: Chromo domain-containing protein 1 (Saccharomyces cerevisiae (strain ATCC 204508 / S288c) (Baker's yeast)) (UniProt P32657); assay: ScCHD-1 Enzyme Inhibition Assay; format: functional; details: 30 µM; also: in the data most compounds retested in dose-response had high values
# Chromo domain-containing protein 1 (Saccharomyces cerevisiae (strain ATCC 204508 / S288c) (Baker's yeast)), sequence (P32657 whole entry, the tested form may be a part): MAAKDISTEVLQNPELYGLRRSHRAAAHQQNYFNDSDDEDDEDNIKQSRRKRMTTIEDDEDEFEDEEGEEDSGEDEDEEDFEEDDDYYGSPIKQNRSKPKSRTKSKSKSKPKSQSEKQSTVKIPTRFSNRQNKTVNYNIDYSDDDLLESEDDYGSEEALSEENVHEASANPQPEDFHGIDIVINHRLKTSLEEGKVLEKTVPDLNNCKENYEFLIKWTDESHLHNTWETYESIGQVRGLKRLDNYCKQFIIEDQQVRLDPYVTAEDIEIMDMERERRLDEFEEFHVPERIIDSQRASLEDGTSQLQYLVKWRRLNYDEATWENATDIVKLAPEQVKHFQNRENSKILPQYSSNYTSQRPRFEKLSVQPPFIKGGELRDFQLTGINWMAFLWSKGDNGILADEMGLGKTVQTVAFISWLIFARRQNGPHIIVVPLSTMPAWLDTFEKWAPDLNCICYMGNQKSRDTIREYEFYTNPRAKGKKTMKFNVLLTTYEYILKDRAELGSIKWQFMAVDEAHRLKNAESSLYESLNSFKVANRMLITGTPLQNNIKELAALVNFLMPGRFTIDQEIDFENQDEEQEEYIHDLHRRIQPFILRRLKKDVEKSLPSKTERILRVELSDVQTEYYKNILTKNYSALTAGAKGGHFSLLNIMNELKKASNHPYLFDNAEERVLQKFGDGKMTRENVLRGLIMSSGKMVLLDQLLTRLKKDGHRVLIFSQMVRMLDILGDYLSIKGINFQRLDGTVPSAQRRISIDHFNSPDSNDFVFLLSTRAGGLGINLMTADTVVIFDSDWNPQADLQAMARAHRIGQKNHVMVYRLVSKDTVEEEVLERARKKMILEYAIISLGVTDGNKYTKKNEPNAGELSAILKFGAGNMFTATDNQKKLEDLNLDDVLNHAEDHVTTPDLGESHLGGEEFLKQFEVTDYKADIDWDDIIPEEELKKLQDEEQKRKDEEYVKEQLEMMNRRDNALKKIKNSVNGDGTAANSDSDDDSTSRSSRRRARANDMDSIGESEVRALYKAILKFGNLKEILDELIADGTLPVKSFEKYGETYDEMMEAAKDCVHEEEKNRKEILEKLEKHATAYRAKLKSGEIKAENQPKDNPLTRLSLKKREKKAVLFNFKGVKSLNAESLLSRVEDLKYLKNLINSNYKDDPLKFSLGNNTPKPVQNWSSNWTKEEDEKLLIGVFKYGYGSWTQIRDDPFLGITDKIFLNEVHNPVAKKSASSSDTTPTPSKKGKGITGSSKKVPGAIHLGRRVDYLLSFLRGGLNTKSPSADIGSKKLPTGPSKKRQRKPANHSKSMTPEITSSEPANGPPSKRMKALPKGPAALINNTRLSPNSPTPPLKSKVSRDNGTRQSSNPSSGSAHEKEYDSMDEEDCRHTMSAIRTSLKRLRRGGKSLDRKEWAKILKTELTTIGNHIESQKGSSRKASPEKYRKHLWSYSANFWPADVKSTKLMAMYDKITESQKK
# Protein translocase subunit SecA (Escherichia coli (strain K12)), sequence (P10408 whole entry): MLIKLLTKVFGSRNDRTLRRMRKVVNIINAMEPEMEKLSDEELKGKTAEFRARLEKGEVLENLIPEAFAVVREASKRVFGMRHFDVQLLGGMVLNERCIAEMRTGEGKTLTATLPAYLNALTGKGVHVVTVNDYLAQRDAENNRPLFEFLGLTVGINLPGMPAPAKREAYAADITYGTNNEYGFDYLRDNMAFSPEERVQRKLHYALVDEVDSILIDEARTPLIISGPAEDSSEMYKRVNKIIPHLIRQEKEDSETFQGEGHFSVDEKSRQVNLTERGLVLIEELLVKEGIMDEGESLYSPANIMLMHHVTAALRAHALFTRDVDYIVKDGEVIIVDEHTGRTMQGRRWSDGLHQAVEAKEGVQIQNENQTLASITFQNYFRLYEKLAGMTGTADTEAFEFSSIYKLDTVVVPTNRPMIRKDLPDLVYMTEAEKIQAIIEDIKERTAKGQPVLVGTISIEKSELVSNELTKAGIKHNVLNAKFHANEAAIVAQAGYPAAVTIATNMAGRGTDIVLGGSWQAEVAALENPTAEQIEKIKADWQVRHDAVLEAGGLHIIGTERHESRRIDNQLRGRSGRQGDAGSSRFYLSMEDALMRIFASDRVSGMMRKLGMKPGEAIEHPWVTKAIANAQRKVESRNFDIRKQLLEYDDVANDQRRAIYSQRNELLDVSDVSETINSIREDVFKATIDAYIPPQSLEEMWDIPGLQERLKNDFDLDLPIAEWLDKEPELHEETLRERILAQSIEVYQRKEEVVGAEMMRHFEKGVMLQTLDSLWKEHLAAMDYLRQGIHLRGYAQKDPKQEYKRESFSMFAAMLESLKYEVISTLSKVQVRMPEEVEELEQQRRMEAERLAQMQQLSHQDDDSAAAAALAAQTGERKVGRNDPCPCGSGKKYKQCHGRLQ
SMILES,Percent Effect [1] [%],Percent Effect [2] [%],Percent Effect [3] [%],Percent Effect [4] [%],Percent Effect (Trypanosoma cruzi) [%],Percent Effect [5] [%],Percent Effect [6] [%],Percent Effect (Homo sapiens) [%],Percent Effect [7] [%],Percent Effect [8] [%],Percent Effect [9] [%]
O=S(=O)(c1ccccc1)N1CCCN(CCCn2ccnc2)CC1,-1.12,0,-5.54,24.8,5.38,-0.248,3.35,-7.92,2.15,3.7,-12.2
Cc1noc(CN2Cc3ccccc3CC2c2nnc(C)o2)n1 (stereo unspecified),-3.16,5.2,6.26,12.5,3.23,1.9,5.58,8.44,2.86,7.06,3.28
CCc1nc(CC(=O)N2CCOCC2c2ncon2)cs1 (stereo unspecified),-0.574,-2.7,-3.99,-2.13,-3.99,1.29,5.75,-8.37,0,-1.22,2.33
CCCS(=O)(=O)N1CCC(NC(=O)c2ccc(Cl)s2)CC1,-0.0871,2.67,-1.87,5.67,5.16,9.9,3.14,-1.58,8.2,16.1,-3.77
Cc1ccoc1C(=O)N1C[C@@H]2[C@@H](C1)OCC(=O)N2Cc1cccnc1,-4.32,-15.6,-0.37,0.332,-2.86,3.23,2.96,19.8,-27.5,-47.4,5.56
COc1ccccc1N1CCC(CNCc2cccc(O)c2)C1 (stereo unspecified),-2.9,-5.41,15.1,11,1.6,-4.81,4.14,20.2,0.493,6.17,-6.34
O=C(NCC1CC1)C1CN(C(=O)c2cccnc2)CC12CCOCC2 (stereo unspecified),-0.919,13,2.21,6.47,-0.296,-0.645,13.6,18.6,5.29,14.1,-4.19
Cc1cnn(CC2CN(Cc3cccc(C(=O)N(C)C)c3)CCO2)c1 (stereo unspecified),-2.21,23.4,-1.81,0.495,3.56,-7.83,14.7,14.3,7.77,19.5,-9.57
CCc1nc(C2CCCN2C(=O)CCNS(C)(=O)=O)no1 (stereo unspecified),-2.77,27,-4.56,-1.58,3.25,-2.03,19,21.8,7.92,23.2,-6.19
CC(C(=O)NCc1ccnc(Oc2ccc(F)cc2)c1)n1cncn1 (stereo unspecified),-3.42,-54,-1.15,7.66,3.86,4.29,9.31,0.85,4.76,14.6,-1.39
CC(C)c1n[nH]c(C2CN(Cc3nnc(C4CC4)o3)CCO2)n1 (stereo unspecified),-2.46,0,9.78,-2.59,-3.87,-8.37,6.47,27.6,-5.42,-11.4,-1.54
